Screening data (PubChem)
Only some compounds are listed: those with a hit (about 11% of all), similar ones and a draw of the others.
AmpC detergent: AmpC beta-lactamase inhibition with detergent present; P00811; 0.041% of 370,000 active; AmpC hydrolysis of nitrocefin, absorbance 480 nm, 0.01% Triton; Potency, µM (titrated, usually from 114 µM), for inactives: at the top dose activity change, negative = inhibition, most hits filed as inhibitors;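 further: 0% = no-compound wells and -100% = no-enzyme wells; nearly all actives have a fitted effect of over 25% in size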
Target sequence (P00811 whole entry, looked up): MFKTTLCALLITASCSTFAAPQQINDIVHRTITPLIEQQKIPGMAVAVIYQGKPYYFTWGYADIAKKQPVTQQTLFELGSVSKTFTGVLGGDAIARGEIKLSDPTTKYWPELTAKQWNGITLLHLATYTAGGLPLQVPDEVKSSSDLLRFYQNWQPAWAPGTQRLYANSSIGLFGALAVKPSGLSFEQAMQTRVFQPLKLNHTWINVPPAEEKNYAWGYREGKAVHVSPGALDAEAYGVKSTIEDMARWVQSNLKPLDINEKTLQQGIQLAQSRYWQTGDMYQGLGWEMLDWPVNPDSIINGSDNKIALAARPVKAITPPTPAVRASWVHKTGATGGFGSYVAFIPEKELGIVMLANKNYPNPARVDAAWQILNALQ
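20 mM phosphate pH 7.0 + 0.01% (detergent screen) or 0.0001% Triton X-100; 5.3 nM AmpC reagent; cpd preinc 15 min RT; nitrocefin (800 uM stock) to start; A480 q20 s × 4 min; Activity was normalised to no-enzyme and no-compound control wells.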
HCV inh: inhibitors of hepatitis C virus infection | Huh7.5.1 HCVcc-Cre infection, luciferase reporter, 44 h | Potency, µM (highest dose often 41.8 µM), for inactives: top-dose activity change, negative = inhibition, usual class: inhibitors | 3.4% of 340,000 active | AID 651820
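After 44 h co-culture of compound, cells and HCVcc-Cre (~0.5 moi), substrate is added for 15 min at room temperature and luciferase measured over 15 sec. Cells were seeded at 1,000/well and pre-cultured 4 h.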
Pf growth 96h: inhibits malaria parasite growth, 96 h; P. falciparum luciferase reporter growth, 96 h; AID 504834; 6.9% of 320,000 active; Potency, µM (titrated, usually from 28.7 µM), for inactives: top-dose activity change, negative = inhibition, actives largely listed as inhibitors
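P. falciparum expressing integrated firefly luciferase, in erythrocytes at 2% hematocrit, 0.05% parasitemia, incubated with compounds 96 h at 37 C, 5% CO2. Growth inhibition read as loss of luminescence; two-generation exposure targets delayed-death apicoplast inhibitors.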
AmpC no deterg: AmpC beta-lactamase inhibition without detergent; P00811; Potency, µM (titrated, usually from 57.1 µM), for inactives: at the highest dose activity change, negative = inhibition, hits mostly inhibitors; AmpC nitrocefin hydrolysis, absorbance 480 nm, 0.0001% Triton; 0.52% of 330,000 active;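 further: plate controls were no compound for no effect and no enzyme for full effect; nearly all actives have a fitted effect of over 20% in size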
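AmpC (5.3 nM in the dispensed reagent) in 20 mM phosphate pH 7.0 with 0.01% (detergent screen) or 0.0001% Triton X-100 was preincubated with compounds for 15 min at room temperature. Nitrocefin was then added from an 800 uM solution, and hydrolysis was followed at 480 nm.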
Pf growth 48h: inhibits P. falciparum growth in the first generation, 48 h. 5.9% of 310,000 active. P. falciparum luciferase growth in erythrocytes, 48 h. Potency, µM (top dose mostly 28.7 µM), for the others: at the top dose activity change, negative = inhibition, most hits filed as inhibitors
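Erythrocytes infected with P. falciparum carrying an integrated firefly luciferase reporter (2% hematocrit, 0.1% parasitemia final) were exposed to compounds in RPMI 1640 with 0.5% Albumax at 37 C, 5% CO2. Growth inhibition was scored as reduced luminescence.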
AMA1 RON2 block: disrupts binding of P. falciparum AMA1 to RON2 | AlphaScreen AMA1-biotinylated RON2 peptide binding | Potency, µM (titrated, usually from 58.2 µM), for inactives: at the top dose activity change, negative = inhibition, actives largely listed as inhibitors | 0.2% of 360,000 active;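 further: 0% = vehicle wells and -100% = peptide control; nearly all actives have a fitted effect of over 45% in size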
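AMA1 (3D7) with his tag at 25 nM final met compounds first, then biotinylated RON2 peptide at 25 nM; detection used donor plus acceptor beads, 10 µg/mL apiece, read by AlphaScreen after 30 min at room temperature.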
Active calls of the source: *; ? = inconclusive; · = no result shown; [ ] = remark or other dose. The call rests on the fitted dose curve; in most records, active means well fitted curve in the direction sought with a large enough effect; inconclusive means small, poorly fitted or top-dose-only effect, or another doubt; inactive means no such curve, though single readings can be large; an effect the other way counts as inactive or inconclusive. Unless noted, on the % scale 0 is the no-effect control and ±100 the full control effect; potency means the concentration at half of the fitted maximal effect.

SMILES | AmpC detergent | HCV inh | Pf growth 96h | AmpC no deterg | Pf growth 48h | AMA1 RON2 block
Cc1ccc(Nc2c(-c3ccc(N(C)C)cc3)nc3ccccn23)cc1 | 9% | · | · | · | · | ·
Cc1sc2ncnc(N(C)Cc3ccco3)c2c1C | 0% | ? | -29% | 2% | · | -3%
Clc1ccc(OCc2nn3c(-c4ccco4)nnc3s2)cc1 | -5% | -1% | -23% | -7% | 15µM* | -4%
Cc1oc(-c2ccc(C(=O)NCc3cccc(F)c3)cc2)nc1COc1ccccc1 | 10% | · | · | · | · | ·
COc1cc(/C=C(\C#N)C(=O)Nc2ccc(SC(F)F)cc2)cc(OC)c1OC | -2% | -23% | 5.2µM* | -41% | · | 3%
CCOC(=O)C1=C(C)NC2=C(C(=O)CCC2)C1c1cccs1 (stereo not drawn) | 2% | -12% | ? | -15% | -19% | -7%
COCC(C)NC(=O)c1cc(S(=O)(=O)N2CCCCC2)ccc1N1CCOCC1 (stereo not drawn) | -7% | 20% | 5% | 46% | -6% | -1%
Cc1ccc(SCc2nc(N)nc(Nc3ccccc3C)n2)cc1C | -2% | 13µM* | ? | -19% | 0% | 14%
COc1ccc(NS(=O)(=O)c2cc(NC(=O)c3ccccc3)ccc2N2CCOCC2)cc1 | · | ? | · | -1% | · | -6%
C=CCn1c(SCC(=O)/C(C#N)=C(\C)N)nc2sc(CC)cc2c1=O | -1% | ? | 10µM* | 0% | ? | 10%
O=C(C1CC1)N(CCc1ccccc1)Cc1nc2ccccc2c(=O)[nH]1 | -7% | 7% | 15µM* | -27% | -25% | -1%
COc1ccc(CN(C)C(=O)/C=C/c2ccc(S(=O)(=O)N3CCCCCC3)cc2)cc1 | -3% | 11µM* | 13µM* | 14% | 9.3µM* | -4%[11.6 µM]
Cc1ccc(C)c(NC(=O)c2cc(S(=O)(=O)N3CCCCC3)ccc2N2CCOCC2)c1 | -6% | -17% | 0% | 83% | ? | -4%
O=c1c2ccccc2nnn1CSc1nnc(-c2cccnc2)n1-c1ccccc1F | ? | 3% | 0% | 21% | ? | -5%
COc1ccc(C(C)NC(=S)NC2CCCC2)cc1OC (stereo not drawn) | -5% | 13% | ? | -17% | 1.9µM* | 4%
CCCC1O[C@@H]2C[C@H]3[C@@H]4CCC5=CC(=O)C=C[C@]5(C)[C@H]4[C@@H](O)C[C@]3(C)[C@]2(C(=O)CO)O1 (stereo partly drawn) | -3% | 1%[8.37 µM] | 2.3µM* | 67% | 4.1µM* | 1%
Oc1ccccc1-c1cc(-c2ccc(F)cc2)n[nH]1 | ? | ? | ? | -48% | 62% | 67%
O=C(O)c1ccc(Nc2ncnc3ccccc23)cc1 | 3% | 9% | 9% | -18% | 31% | 2%
CCN1/C(=C/c2ccc3cccc(C)c3[n+]2CC)Sc2ccccc21 | ? | 6.3µM* | ? | -3% | ? | -2%
COc1ccc(/C=N/NC(=O)c2cccc(C(=O)N/N=C/c3ccc(OC)c(OC)c3)n2)cc1OC | 4% | 13% | 1% | 3% | -6% | 70%
Cc1ccc(CNC(=O)CCn2cc(-c3ccc(C)cc3)nc2-c2ccncc2)cc1 | ? | -8% | 9.3µM* | 179% | ? | -28%
CC(CCCC(C)(C)O)NC(=O)c1cc(COc2ccc3ncccc3c2)on1 (stereo not drawn) | -10% | 5.6µM* | 12% | 48% | ? | -9%
Cc1sc2ncn(CC(=O)Nc3ccc(C(F)(F)F)cc3)c(=O)c2c1S(=O)(=O)N1CCN(C)CC1 | -4% | · | · | · | · | ·
O=C(NCc1cccnc1)c1cccc(C(F)(F)F)c1 | -1% | -6% | · | 0.32µM* | -10% | 3%
COc1ccccc1C(=O)Nc1cccc(OCc2cc(=O)n3c4c(sc3n2)CCCC4)c1 | -10% | · | · | · | · | ·
Cc1c(Cl)cccc1-c1ccc(CNc2ccc3[nH]c(=O)[nH]c3c2)o1 | -1% | · | · | · | · | ·
CCOc1ccc(OCC(O)CNC2CCN(Cc3ccccc3)CC2)cc1 (stereo not drawn) | -4% | ? | 2.3µM* | 19% | 2.6µM* | -3%
